# Only some compounds are listed: those with a hit (about 6.6% of all), similar ones and a draw of the others.
# RGS4 inhibitor – Inhibitors of Regulator of G Protein Signaling (RGS) 4: qHTS; Regulator of G-protein signaling 4 (Homo sapiens), P49798; Transcreener GDP fluorescence polarization, RGS4-accelerated GTP hydrolysis; Potency, µM (doses to about 114 µM), actives largely listed as inhibitors; 390,000 tested, 0.039% active; also: nearly all actives have a fitted effect of over 75% in size
# Target sequence (P49798 whole entry, looked up): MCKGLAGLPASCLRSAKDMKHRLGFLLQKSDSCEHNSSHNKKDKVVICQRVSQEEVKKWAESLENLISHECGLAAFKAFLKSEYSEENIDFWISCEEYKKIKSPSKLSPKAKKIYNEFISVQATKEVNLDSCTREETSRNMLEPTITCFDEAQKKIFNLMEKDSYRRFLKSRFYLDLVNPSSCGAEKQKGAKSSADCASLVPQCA
#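 MLSMR compounds (23 nl, pin-transferred) preincubated 10 min at room temperature with a 500nM (2x) first reagent, then RGS4 at 900nM (2x) plus Transcreener GDP mix added; fluorescence polarization (620/688 nm) read before and after 90 min at 30 °C.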
# MCF10A rerep – A quantitative high throughput screen for small molecules that induce DNA re-replication in MCF 10a normal breast cells. MCF 10A DNA re-replication, Hoechst nuclear intensity, 48 h. Potency, µM (series often up to 46.1 µM), hits mostly activators. 350,000 tested, 2.9% active; also: nearly all actives have a fitted effect of over 50% in size
# KB-V1 MDR tox – qHTS assay for MDR1-selective chemotherapeutics: Primary screen using the drug-selected MDR subline cells KB-V1 | KB-V1 MDR cells viability, CellTiter-Glo, 72 h | Potency, µM (doses to about 46.1 µM), hits mostly cytotoxic | 400,000 tested, 3.4% active; also: nearly all actives have a fitted effect of over 60% in size
#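 Potencies derive from concentration-effect curves fitted to normalized luminescence (CellTiter-Glo) of KB-V1 cells treated for 72 h at 37 degrees C in phenol-red-free DMEM containing 10% FBS.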
# KB-3-1 cytotox – qHTS assay for MDR1-selective chemotherapeutics: Primary screen using the parental adenocarcinoma cell KB-3-1. 400,000 tested, 1.4% active. KB-3-1 viability, CellTiter-Glo ATP luminescence, 72 h. AID 1347075, 2019. Potency, µM (series often up to 46.1 µM), actives largely listed as cytotoxic; also: nearly all actives have a fitted effect of over 60% in size
#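 Multi-concentration cytotoxicity screen in KB-3-1 cells grown in DMEM lacking phenol red with 10% FBS. After 72 h at 37 °C with compound, ATP-dependent luminescence was recorded.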
# SW480 rereplic – A quantitative high throughput screen for small molecules that induce DNA re-replication in SW480 colon adenocarcinoma cells | AID 624297, 2012 | Potency, µM (top dose mostly 46.1 µM), hits mostly activators | 340,000 tested, 1.8% active | SW480 DNA re-replication, Hoechst DNA content imaging, 48 h; also: nearly all actives have a fitted effect of over 55% in size
#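 Image-based read-out: total Hoechst fluorescence of nuclei (405 nm excitation, 500-530 nm emission), with hits raising the fraction of high-intensity nuclei. SW480 colon cells incubated 48 hr with compounds at 37 C.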
# PTAP TSG101 blk – qHTS Assay for Iinhibitors of HIV-1 Budding by Blocking the Interaction of PTAP/TSG101 | Potency, µM (top dose mostly 115 µM), hits mostly inhibitors | Fluorescence polarization, FITC-PTAP peptide / Tsg101 binding | Tumor susceptibility gene 101 protein (Homo sapiens), Q99816 | 340,000 tested, under 10 active; active = well fitted inhibition curve with a large enough effect in the main read-out, with a control signal flat, not every such curve was filed as active; inconclusive = small, poorly fitted or top-dose-only effect, or effect the other way, or a change in a side signal; inactive = no such curve, though single readings can be large or run the other way
# Target sequence (Q99816 whole entry, looked up): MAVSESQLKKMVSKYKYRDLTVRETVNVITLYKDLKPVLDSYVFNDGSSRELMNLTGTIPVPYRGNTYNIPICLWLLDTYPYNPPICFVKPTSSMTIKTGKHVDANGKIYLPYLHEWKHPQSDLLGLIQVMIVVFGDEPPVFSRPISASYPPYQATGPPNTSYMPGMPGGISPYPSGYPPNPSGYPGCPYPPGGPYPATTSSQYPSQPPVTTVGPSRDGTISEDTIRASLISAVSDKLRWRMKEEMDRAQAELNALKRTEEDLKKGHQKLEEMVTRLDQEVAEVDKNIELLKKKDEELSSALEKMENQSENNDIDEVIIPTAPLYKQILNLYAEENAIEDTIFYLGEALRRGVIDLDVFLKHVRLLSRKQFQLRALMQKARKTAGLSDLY
#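 Fluorescence anisotropy tracks displacement of a FITC-tagged PTAP peptide (50 nM) from the Tsg101 binding domain (10 uM), following a 20 min room-temperature incubation at pH 7.5.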
# A number is an active result; i = inactive; ? = inconclusive; nt = not tested or not shown; ! = a repeat was not active. Unless noted, calls follow the shape of the dose curve; as a rule, active = well fitted curve in the direction sought with a large enough effect; inconclusive = small, poorly fitted or top-dose-only effect, or another doubt; inactive = no such curve, though single readings can be large; an effect the other way counts as inactive or inconclusive.
SMILES,RGS4 inhibitor,MCF10A rerep,KB-V1 MDR tox,KB-3-1 cytotox,SW480 rereplic,PTAP TSG101 blk
C=C1C(=O)OC2CC(C)C3C=CC(=O)C3(C)C(O)C12 (configuration not stated),?,i,3.7µM,3.3µM,?,i
[Hg+][c]1ccccc1,nt,i,?,?,10.6µM,nt
O=C1C=C2C=CC3C[C@@]2(O1)C1CCCCN31 (some centres not stated),nt,21.1µM,nt,nt,?,nt
NC(=Nc1ccccc1)NN=Cc1c[nH]c2ccccc12,i,i,2.6µM,?,6.5µM,i
CC(O)(CS(=O)(=O)c1ccccc1)C(=O)Nc1cccc(C(F)(F)F)c1 (configuration not stated),i,i,21µM,i,i,nt
COc1cc(C2c3cc4c(c(O)c3CC3COC(=O)C32)OCO4)cc(OC)c1OC (configuration not stated),i,?,0.18µM!,0.0082µM!,0.052µM,i
CCCCCCCCCCCCCC(=O)O[C@@H]1[C@@H](C)[C@@]2(O)[C@H](C=C(CO)C[C@]3(O)C(=O)C(C)=C[C@@H]23)[C@@H]2C(C)(C)C12OC(C)=O (some centres not stated),i,nt,nt,nt,nt,nt
COc1cc2c(cc1OC)-c1c(OC)c(OC)cc3c1[C@H](C2)N(C)CC3,i,i,13µM,?,i,nt
COc1ccc(/C=C/C(=O)c2c(O)n(CCC3=CCCCC3)c(=O)[nH]c2=O)cc1,i,7.31µM,10.3µM,20.6µM,i,i
C/C(=C\c1ccc(N(C)C)cc1)[N+](=O)[O-],?,2.6µM,?,?,5.8µM,i
Cc1nc2cc(C(F)(F)F)ccc2n1C1CCN(Cc2nnnn2Cc2ccc3c(c2)OCO3)CC1,i,?,18µM,?,i,i
CC(C)(C)NCC(O)c1cc(Cl)c(N)c(C(F)(F)F)c1 (configuration not stated),nt,i,nt,nt,i,nt
Cc1ccc(S(=O)(=O)NN=Cc2cc(Cl)ccc2O)cc1,i,?,i,i,i,i
CN1c2ccccc2C(NCCCCCCC(=O)O)c2ccc(Cl)cc2S1(=O)=O (configuration not stated),nt,i,nt,nt,i,nt
CN(C)c1ccccc1,nt,nt,i,i,nt,nt
Clc1ccc(COC(Cn2ccnc2)c2ccc(Cl)cc2Cl)cc1 (configuration not stated),i,?,?,?,?,i
CNc1ccc(C(=O)CC(O)CCC(C)C2OC(=O)CC(O)CC(=O)CC(O)CC(O)CC(O)CC(O)CC3(O)CC(O)C(C(=O)OC)C(CC(O[C@@H]4OC(C)C(O)C(N)C4O)/C=C/C=C/C=C/C=C/C=C/C=C/C=C/C2C)O3)cc1 (some centres not stated),nt,i,nt,nt,i,nt
Cc1cccc(CN2C(=O)CN=C(c3ccccc3)c3ccccc32)c1,i,nt,nt,nt,nt,nt
CN(CCc1ccc(Cl)c(Cl)c1)[C@H]1CCCC[C@H]1N1CCCC1,i,nt,nt,nt,nt,nt
Clc1ccc(C(c2ccc(Cl)cc2)n2cc[n+](CC(OCc3ccc(Cl)cc3Cl)c3ccc(Cl)cc3Cl)c2)cc1 (configuration not stated),?,5.17µM,?,?,i,i
CC(C)(O)/C=C/C(=O)C(C)(O)C1C(O)CC2(C)C3CC=C4C(C=C(O)C(=O)C4(C)C)C3(C)C(=O)CC12C (configuration not stated),i,2.9µM,0.92µM,0.18µM,?,i
O=C(c1ccccc1)C(CN1CCCC1)c1ccccc1 (configuration not stated),?,3.26µM,5.17µM,5.17µM,7.31µM,i
Cc1nnc(NC(=O)c2cccn(Cc3ccccc3F)c2=O)s1,i,nt,i,i,nt,nt
Cc1cc(C)c(C(=O)CN2CCOCC2)c(C)c1,?,8.2µM,i,i,9.2µM,i
COC(=O)CSc1cc([N+](=O)[O-])cc2c1c(C1OCCO1)nn2-c1ccccc1,i,?,i,i,i,i
SMILES,RGS4 inhibitor,MCF10A rerep,KB-V1 MDR tox,KB-3-1 cytotox,SW480 rereplic,PTAP TSG101 blk
O=C(Nc1ccc(Br)cc1C(=O)O)c1ccc2c(c1)C(=O)N(Cc1ccccc1)C2=O,i,?,i,i,i,i
CN(C)CCC=C1c2ccccc2CCc2ccccc21,i,?,21µM,i,?,i
COc1ccc(/C=C2\SC(=O)N(CCn3cnnn3)C2=O)cc1,?,i,i,i,?,i
CC(C)(C)c1ccc(OCC(=O)Nc2ccc(Cl)cc2C(=O)c2ccccc2)cc1,i,nt,i,i,nt,nt
COC[C@H]1OC(=O)c2coc3c2[C@@]1(C)C1=C(C3=O)[C@@H]2CCC(=O)[C@@]2(C)C[C@H]1OC(C)=O,?,?,?,21µM,i,i
CN1C[C@H](CO)C[C@@H]2c3cccc4[nH]cc(c34)C[C@H]21,i,i,i,i,i,i
O=C(COc1cc(Cl)ccc1Cl)Nc1ccc(Cl)cc1C(=O)c1ccccc1,i,nt,nt,nt,nt,nt
Cc1c(O)c(=O)ccn1C,i,?,i,i,i,i
COc1ccc(C2NCc3ccc4c(c3-n3cccc32)OCO4)cc1O (configuration not stated),i,4.1µM,?,1.3µM,3.3µM,i
NC1(C(=O)O)CCCc2ccc(N(CCCl)CCCl)cc21 (configuration not stated),i,?,i,i,?,i
CN1C[C@H](CNC(=O)OCc2ccccc2)C[C@@H]2c3cccc4c3c(cn4C)C[C@H]21,?,23µM,i,i,23µM,i
COc1cccc(NC(=O)c2cccn(Cc3ccccc3C)c2=O)c1,i,nt,i,?,nt,nt
COC(=O)c1c(N)n(Cc2ccc(OC)cc2)c2nc3ccccc3nc12,i,i,i,i,?,i
C[C@]12CC[C@@H](O)CC1=CCC1C2CC[C@@]2(C)C1CC[C@@H]2N (some centres not stated),i,?,i,i,?,i
CC(=O)O[C@H]1C[C@@H]2OC3C=C(C)CCC3(C)[C@@]1(C)[C@@]21CO1 (some centres not stated),i,1µM,1.6µM,2.3µM,9.2µM,i

# Source: PubChem BioAssay
